# Assay results: the supplement of paper PMC3334620
# In all, about 33,000 sequences were measured (“E-score (-0.5 to 0.5)”: median about -0.016, highest 2% from about 0.31 on). The list comes from a sample in which the highest values are over-represented; it also holds similar and randomly drawn sequences.
# Target: Cst6 (UniProt P40535)
# Assay: PBM E-score (8-mer binding enrichment) (E-score (-0.5 to 0.5)); higher = stronger / more preferred TF binding
# Conditions: protein concentration: 200 nM; construct: GST-DNA-binding domain
# Procedure: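 Universal 'all 10-mer' protein binding microarrays (Agilent AMADID 015681) probed with GST-tagged S. cerevisiae TFs (full-length or DBD) made by in vitro transcription/translation (PURExpress), about 100-200 nM. Bound TF was detected with fluorescent anti-GST. Each ungapped 8-mer (which stands for itself and its reverse complement) is scored by the PBM enrichment score (E-score), a modified Wilcoxon-Mann-Whitney statistic from -0.5 to +0.5, computed with the Universal PBM Analysis Suite. Scale: above 0.35 generally sequence-specific binding.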
# Sequence of UniProt P40535 (P40535 whole entry): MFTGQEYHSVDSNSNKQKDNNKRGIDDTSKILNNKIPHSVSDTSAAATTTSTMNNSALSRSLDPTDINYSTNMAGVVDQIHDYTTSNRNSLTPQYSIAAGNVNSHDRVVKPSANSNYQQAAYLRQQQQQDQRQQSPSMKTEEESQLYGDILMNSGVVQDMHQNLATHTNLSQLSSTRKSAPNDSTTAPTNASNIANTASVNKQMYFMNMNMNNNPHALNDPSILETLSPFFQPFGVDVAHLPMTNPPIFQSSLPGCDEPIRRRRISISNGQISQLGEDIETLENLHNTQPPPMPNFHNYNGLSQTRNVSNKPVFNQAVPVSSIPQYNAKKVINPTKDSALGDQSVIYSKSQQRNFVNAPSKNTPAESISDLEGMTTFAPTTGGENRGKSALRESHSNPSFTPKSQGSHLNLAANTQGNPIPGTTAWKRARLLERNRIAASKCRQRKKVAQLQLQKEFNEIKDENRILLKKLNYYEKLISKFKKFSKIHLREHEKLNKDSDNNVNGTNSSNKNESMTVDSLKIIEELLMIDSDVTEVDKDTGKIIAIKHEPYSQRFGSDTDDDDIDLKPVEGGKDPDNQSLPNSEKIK
row,Sequence,PBM E-score
1,CGTAATTA,0.362
2,CCGCAACA,0.113
3,ATAATGAG,0.0695
4,ATCCCGTG,0.0123
5,GCGTCATA,0.463
6,ACGGCACC,0.391
7,CATGACGC,0.455
8,CACGTACC,-0.0025
9,ATGGCGTC,0.311
10,AAGTCACT,0.141
11,ACAATTAC,0.249
12,ACGGGACA,-0.177
13,AACGGCAA,0.251
14,CTCATTAC,0.25
15,AAGACGTA,0.215
16,GTCATACA,0.317
17,CTCAATGA,0.14
18,TGAGATCA,0.344
19,CCATGACA,0.271
20,GCTTTAAC,0.135
21,CATAATTA,0.304
22,CAAGACCC,-0.197
23,ATATAAAC,0.295
24,GAGACATA,-0.00422
25,CAGCCAAA,0.0814

row,Sequence,PBM E-score
1,AGTAATAC,-0.0264
2,GAGTGACA,0.287
3,GGAAATGA,0.195
4,ATTACACC,0.089
5,TGATCGCA,0.0445
6,CTGGGACA,-0.219
7,AAATAAAT,0.371
8,AGTGACGG,0.301
9,GTCATTAA,0.394
10,GCGATGAA,0.0225
11,CGTCAGAA,0.286
12,ATAGCGGA,-0.107
13,ATCACCAC,0.244
14,ACTACCTA,0.0222
15,GGTTGCGA,-0.0447
16,ACAACCAC,0.133
17,GAGATCGA,0.0615
18,CCACCGAC,-0.163
19,TACGTACA,0.336
20,GCAATTTA,0.151
21,CAAAAGAA,0.239
22,CAACGGCA,0.094
23,GCATATAA,0.166
24,AAGGACGT,0.0462
25,ATCCCAGG,-0.234

row,Sequence,PBM E-score
1,TGTCAACA,0.184
2,ATTTTCTG,0.115
3,AAATTACC,0.199
4,AAATTCGC,0.211
5,AAATAAAG,0.104
6,GGTCATAA,0.213
7,ATCGCGTG,0.0786
8,ATGCCTCC,-0.0323
9,ATTGCCTA,-0.141
10,ATCATTTG,0.165
11,TAACGAAA,0.27
12,CGTCACAA,0.4
13,GGCGTACC,-0.19
14,AATCATAG,0.189
15,ACGGCGCA,0.349
16,ATTGAGCC,0.197
17,CGCCGCGC,0.357
18,AAGTAATC,0.179
19,ATCACGTC,0.286
20,CCTCACAG,-0.0712
21,CAGGGAGA,-0.227
22,AAGTCTTG,-0.0973
23,ACGGGACG,-0.0627
24,AAGATTAC,0.127
25,AGTGAGAA,0.149

row,Sequence,PBM E-score
1,CGAATTAG,0.0675
2,GAATAAAA,0.216
3,CTATTAAA,0.192
4,ATGACCTG,0.0198
5,ACCGTGCC,0.0391
6,GATAATAA,0.098
7,CCAGATAG,-0.0711
8,ATGTAATA,0.415
9,TTAGGCAA,-0.00879
10,ACGGCAAG,0.0822
11,TAACATCA,0.399
12,CGTCGCCA,-0.0999
13,CTTCGTCC,-0.155
14,CTTGCGTC,0.249
15,TGGTGACA,0.378
16,CATGTAAC,0.014
17,GTGCTTAA,0.0338
18,CGAGGCGC,0.188
19,GAGATGAC,0.239
20,AATGAAAA,0.236
21,GCTGATGA,0.278
22,GCTATGAC,0.332
23,ATGACGAA,0.472
24,AGTCCCCC,-0.43
25,GCGTCAGA,0.313

row,Sequence,PBM E-score
1,AGCCTGAA,-0.0532
2,CCGTCACC,0.411
3,ATTAAATA,0.267
4,GTGTAATA,0.214
5,CCGCCGCA,0.0944
6,GCACGGCC,0.23
7,GTAATAAC,0.197
8,GGATGCAA,-0.129
9,ATGCATCA,0.372
10,AACGTACC,-0.185
11,CGTCACAG,0.424
12,AGCCGCGC,0.18
13,CTAAAGAG,-0.0139
14,GCCGTAAA,0.243
15,AAACGTAA,0.365
16,CTCATATA,-0.0189
17,CATGCGGC,0.33
18,AAGTCATA,0.283
19,AATTTTTA,0.228
20,AAATGATT,0.294
21,GCACCAGC,-0.176
22,ATCATCCC,0.154
23,AAATAATA,0.287
24,TGCGTAAA,0.218
25,GCGTAACA,0.195

row,Sequence,PBM E-score
1,ATTATGGC,0.0901
2,CGACGTCG,-0.0227
3,ATCCCGGA,-0.249
4,AGCTATGA,0.101
5,AGTACATC,-0.0114
6,ACGAGTTA,0.0712
7,CATCATCC,0.345
8,GGGAGTCA,-0.153
9,AGGCCGTA,0.0502
10,TGAAGTCA,0.372
11,AACGTCAG,0.371
12,AGCTTTTC,-0.00677
13,AAGGAGGG,-0.0908
14,CTGACGGC,0.111
15,GGTACGTA,0.136
16,CCCTTCCG,-0.274
17,CAAATAAC,0.37
18,ACGTCAGC,0.482
19,AATTACGA,0.286
20,AACGTAAG,0.306
21,AAGCCTGT,-0.0963
22,ATAATGAC,0.295
23,TAACCAGA,-0.0457
24,CTCACCAC,-0.0767
25,CCACGCAA,0.043

row,Sequence,PBM E-score
1,CATGACCG,0.0772
2,CAAAAATG,0.133
3,CCGTCACA,0.139
4,GCAGCAGC,-0.133
5,GCGTTAAA,-0.0116
6,CTGCGGCA,0.182
7,ATGACATC,0.478
8,AGGACGTG,-0.088
9,CATCCGCG,0.151
10,GTAATATA,0.354
11,AATTATCA,0.356
12,AGACATGG,-0.0372
13,ACAATTAA,0.319
14,CCTGGGAA,-0.136
15,AATACGAC,0.0982
16,GGACGAAC,-0.0196
17,ACACGGCA,0.282
18,ATGCCTCG,0.317
19,AATCATCG,0.039
20,AGCTGAGA,-0.101
21,CGACAGAG,-0.315
22,CGGCCGCC,-0.0119
23,ATATGATC,0.234
24,ACTACGTG,-0.0819
25,AATAAATG,0.302

row,Sequence,PBM E-score
1,ATCGATAC,0.171
2,CCTCACTC,0.0262
3,CCCAGGAA,-0.176
4,ACGCGTAA,0.129
5,CGGAAATA,0.155
6,TATTTCAA,0.318
7,CCACCTCA,-0.114
8,AAGTCATC,0.114
9,ACCCCTTG,-0.33
10,ACTCTGGA,0.109
11,GTGCGGAA,-0.0138
12,TTAAATAA,0.18
13,AGACCTCA,0.022
14,AATATTAA,0.334
15,CAACGTAA,0.329
16,CTGCTCCC,-0.174
17,CCTCATCC,-0.272
18,ACCGACGG,-0.0433
19,TCGGCACA,-0.0165
20,AGAGCGGA,-0.0178
21,AGTCAACC,-0.219
22,AAACGCCG,0.36
23,AATTCGTA,0.252
24,CAGAGGAG,-0.0824
25,AGGTAAGG,-0.132

row,Sequence,PBM E-score
1,CATAGACC,-0.13
2,GGACATCA,0.188
3,AGTGACGA,0.399
4,AGACGTTA,0.0355
5,CCAAACTC,-0.0716
6,GACGCATC,0.0635
7,ATGCCTCA,0.11
8,AATCATGA,0.338
9,ACATATTA,0.312
10,GCAGTTCA,0.0321
11,GCGCTGCA,-0.0118
12,ATCGTCAG,0.131
13,ATGCGTCG,0.0508
14,AATCAGAA,0.00689
15,CTGTCATA,0.186
16,GGAAATCA,0.0954
17,AAGGGACT,-0.229
18,ATCACTTA,0.194
19,TACCCGAA,-0.133
20,TATGCTAA,0.0861
21,CGACATCA,0.411
22,AACACCTC,-0.0672
23,CTTGCAGA,-0.138
24,ACATCAAG,0.207
25,GAACGGCC,-0.183

row,Sequence,PBM E-score
1,AATGACAG,0.167
2,ATGGAAAT,0.122
3,CATCATAC,0.374
4,ATATATAC,0.281
5,AATGACTA,0.041
6,AGTAATGA,0.247
7,CATATGAG,0.0643
8,CAGGCTAC,-0.249
9,CGTCATGC,0.472
10,AGTCACTC,-0.033
11,AAGACGAG,-0.203
12,GTTACGAA,0.16
13,ACGTATGA,0.432
14,TAATATTA,0.391
15,ACATCAGA,0.16
16,AGTATATG,0.111
17,GGGCCTGA,-0.239
18,ACAAGTAA,-0.0276
19,ATGACGAC,0.431
20,CTCATGAA,0.158
21,AGGTTGAC,0.0459
22,GTGACCTA,0.192
23,GAATATTA,0.188
24,CTGACCTA,-0.0164
25,ACGCCGCG,0.302

row,Sequence,PBM E-score
1,CCGTCATC,0.385
2,CCGAGTTC,-0.063
3,AAAAATTA,0.333
4,AGCCGGCT,-0.193
5,TAAATAAA,0.289
6,CTTTAATA,0.201
7,CCCTGAGA,-0.247
8,ATTAACGC,0.0112
9,AGCGGCGC,0.107
10,ATGCGTCA,0.444
11,AGGTAATG,0.101
12,GCTGGTCC,-0.241
13,AAGCTTTG,-0.087
14,ACGGTCAC,0.152
15,CAGTCATA,0.123
16,CGTAAACA,0.262
17,AGACATAA,0.0351
18,GAATATAA,0.111
19,AGCGGCAC,0.123
20,GCTCGTCA,0.238
21,ACAAAAGT,0.164
22,GATGACGA,0.463
23,AAAAATAG,0.118
24,CGTAATGC,0.365
25,GGTGGCGA,-0.11

row,Sequence,PBM E-score
1,AAGGGGCA,-0.178
2,CAAATGAC,0.248
3,TGCCTTAA,-0.0513
4,GGGTGACC,-0.0338
5,CGTCAACC,0.377
6,GACGTCAC,0.495
7,AGAAAAGG,0.0591
8,TCACGTGA,0.1
9,CTCCCTGC,-0.218
10,AGACCACC,-0.137
11,TCCTCCGA,-0.395
12,ACCTCTCA,-0.0889
13,TCGTAAGA,0.00239
14,CACAACCA,0.124
15,ATTACACA,0.318
16,AACGTATA,0.215
17,CGGTCCGC,-0.198
18,AATGTCAA,0.102
19,CCAGAAGG,-0.0896
20,CGACGTAC,0.139
21,ACGGCGTG,0.314
22,CTATTCAA,0.197
23,AACCCACC,0.0456
24,GTGACGTA,0.496
25,GTGATGAA,0.154

row,Sequence,PBM E-score
1,CAACATCA,0.305
2,GTTGCGTA,0.264
3,CGAACGAA,0.0744
4,CGACTAAC,-0.0525
5,CTCGGTTA,0.0295
6,AGAGGTTC,-0.11
7,AAGTAACG,0.0219
8,AACGGCGC,0.251
9,ACGGCGCT,0.251
10,TAGTCACA,0.0725
11,GAATGTCA,0.206
12,GTCGTCGA,-0.00727
13,ACACGTCT,0.0155
14,CCGTAATA,0.176
15,ACCTGCTA,-0.0708
16,AAAATAAT,0.302
17,CAGGGCGA,-0.00562
18,CATCGCAG,-0.135
19,GGGTCGCA,-0.144
20,AGTACTGC,-0.173
21,GTATGTAA,0.282
22,CTACGTAG,0.137
23,ATATAATA,0.31
24,GCGCTCAA,-0.165
25,CCTAACAG,0.00445

row,Sequence,PBM E-score
1,ACTACCCT,-0.111
2,CTTTAGAA,0.0739
3,ACGTATGC,0.32
4,ACAGCCCC,-0.228
5,AAATCATA,0.275
6,GTAATCTA,0.345
7,AACATCCT,-0.0218
8,GGAAGTCA,-0.14
9,ATGATTAA,0.329
10,CTTCCATC,-0.0839
11,ACAACCAT,0.325
12,TGACGTCA,0.5
13,GACACTAC,0.0584
14,ATGATGTG,0.333
15,AGGGCTAG,-0.242
16,AAATGGCG,0.142
17,CCGTATAA,0.225
18,GCGCGTAA,0.224
19,AGGACAAC,0.0452
